# What was measured:
# [1] = molecular target: T1, CDK3/cyclin E (Homo sapiens) (UniProt P24864+O96020+Q00526); conditions: at 1 µM
# [2] = molecular target: T1, CDK3/cyclin E (Homo sapiens); conditions: at 10 µM
# [3] = molecular target: T2, Cyclin-dependent kinase 5/CDK5 activator 1 (Homo sapiens) (UniProt Q00535+Q15078); conditions: at 1 µM
# [4] = molecular target: T2, Cyclin-dependent kinase 5/CDK5 activator 1 (Homo sapiens); conditions: at 10 µM
# [5] = molecular target: T2, Cyclin-dependent kinase 5/CDK5 activator 1 (Homo sapiens); conditions: at 1 µM; remark: listed apart in the source
# [6] = molecular target: T2, Cyclin-dependent kinase 5/CDK5 activator 1 (Homo sapiens); conditions: at 10 µM; remark: listed apart in the source
# [7] = molecular target: T3, CDK6/cyclin D3 (Homo sapiens) (UniProt P30281+Q00534); conditions: at 1 µM
# [8] = molecular target: T3, CDK6/cyclin D3 (Homo sapiens); conditions: at 10 µM
# [9] = molecular target: T4, Cyclin-dependent kinase 7/ cyclin H (Homo sapiens) (UniProt P51946+P50613); conditions: at 1 µM
# [10] = molecular target: T4, Cyclin-dependent kinase 7/ cyclin H (Homo sapiens); conditions: at 10 µM
# [11] = molecular target: T5, CDK9/cyclin T1 (Homo sapiens) (UniProt O60563+P50750); conditions: at 1 µM
# [12] = molecular target: T6, Serine/threonine-protein kinase Chk1 (Homo sapiens) (UniProt O14757); conditions: at 1 µM
# T6 sequence (whole entry): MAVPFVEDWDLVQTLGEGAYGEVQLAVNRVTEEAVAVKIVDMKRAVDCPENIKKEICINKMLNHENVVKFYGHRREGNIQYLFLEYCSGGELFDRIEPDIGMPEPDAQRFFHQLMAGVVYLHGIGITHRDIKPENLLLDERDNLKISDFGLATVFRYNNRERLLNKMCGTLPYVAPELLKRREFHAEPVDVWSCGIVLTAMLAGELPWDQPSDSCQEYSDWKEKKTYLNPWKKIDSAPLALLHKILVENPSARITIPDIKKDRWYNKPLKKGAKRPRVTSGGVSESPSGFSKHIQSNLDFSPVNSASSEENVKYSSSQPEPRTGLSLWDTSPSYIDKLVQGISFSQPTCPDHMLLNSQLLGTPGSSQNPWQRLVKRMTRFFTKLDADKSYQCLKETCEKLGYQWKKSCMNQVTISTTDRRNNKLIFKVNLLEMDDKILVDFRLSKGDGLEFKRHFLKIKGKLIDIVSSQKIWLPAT
# [13] = molecular target: T6, Serine/threonine-protein kinase Chk1 (Homo sapiens); conditions: at 10 µM
# [14] = molecular target: Serine/threonine-protein kinase Chk2 (Homo sapiens) (UniProt O96017); conditions: at 1 µM
# Chain of Serine/threonine-protein kinase Chk2 (Homo sapiens) (O96017 whole entry, canonical isoform): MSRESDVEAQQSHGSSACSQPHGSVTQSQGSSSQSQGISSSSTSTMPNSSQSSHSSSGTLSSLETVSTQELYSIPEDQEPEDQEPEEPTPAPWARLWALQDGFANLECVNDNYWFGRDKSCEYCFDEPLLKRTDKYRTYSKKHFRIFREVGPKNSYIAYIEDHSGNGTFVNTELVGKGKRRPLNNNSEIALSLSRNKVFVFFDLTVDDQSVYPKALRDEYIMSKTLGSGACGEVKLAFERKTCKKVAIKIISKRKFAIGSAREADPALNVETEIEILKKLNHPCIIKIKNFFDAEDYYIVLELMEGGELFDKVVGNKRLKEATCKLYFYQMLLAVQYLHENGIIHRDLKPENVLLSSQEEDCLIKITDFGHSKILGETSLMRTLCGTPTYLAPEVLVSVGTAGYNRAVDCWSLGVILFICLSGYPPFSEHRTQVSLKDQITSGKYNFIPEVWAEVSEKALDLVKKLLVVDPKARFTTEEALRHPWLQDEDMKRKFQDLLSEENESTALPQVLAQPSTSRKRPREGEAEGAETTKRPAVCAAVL
# [15] = molecular target: Serine/threonine-protein kinase Chk2 (Homo sapiens) (UniProt O96017); conditions: at 10 µM
# [16] = molecular target: Casein kinase I isoform gamma-1 (Homo sapiens) (UniProt Q9HCP0); conditions: at 1 µM
# Chain of Casein kinase I isoform gamma-1 (Homo sapiens) (Q9HCP0 whole entry, looked up, canonical isoform): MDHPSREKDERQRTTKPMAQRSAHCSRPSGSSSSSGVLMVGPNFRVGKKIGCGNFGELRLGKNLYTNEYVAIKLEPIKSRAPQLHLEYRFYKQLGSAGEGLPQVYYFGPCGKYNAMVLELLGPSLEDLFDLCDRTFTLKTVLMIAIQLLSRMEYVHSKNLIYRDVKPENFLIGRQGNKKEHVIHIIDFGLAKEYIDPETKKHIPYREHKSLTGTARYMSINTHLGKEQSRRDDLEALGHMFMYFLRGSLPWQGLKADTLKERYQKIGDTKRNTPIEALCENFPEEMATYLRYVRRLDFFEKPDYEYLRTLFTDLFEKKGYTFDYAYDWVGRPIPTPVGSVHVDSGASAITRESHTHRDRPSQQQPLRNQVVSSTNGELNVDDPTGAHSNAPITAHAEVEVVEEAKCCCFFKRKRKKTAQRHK
# [17] = molecular target: Casein kinase I isoform gamma-1 (Homo sapiens) (UniProt Q9HCP0); conditions: at 10 µM
# [18] = molecular target: Casein kinase I isoform delta (Homo sapiens) (UniProt P48730); conditions: at 1 µM
# Chain of Casein kinase I isoform delta (Homo sapiens) (P48730 whole entry, looked up, canonical isoform): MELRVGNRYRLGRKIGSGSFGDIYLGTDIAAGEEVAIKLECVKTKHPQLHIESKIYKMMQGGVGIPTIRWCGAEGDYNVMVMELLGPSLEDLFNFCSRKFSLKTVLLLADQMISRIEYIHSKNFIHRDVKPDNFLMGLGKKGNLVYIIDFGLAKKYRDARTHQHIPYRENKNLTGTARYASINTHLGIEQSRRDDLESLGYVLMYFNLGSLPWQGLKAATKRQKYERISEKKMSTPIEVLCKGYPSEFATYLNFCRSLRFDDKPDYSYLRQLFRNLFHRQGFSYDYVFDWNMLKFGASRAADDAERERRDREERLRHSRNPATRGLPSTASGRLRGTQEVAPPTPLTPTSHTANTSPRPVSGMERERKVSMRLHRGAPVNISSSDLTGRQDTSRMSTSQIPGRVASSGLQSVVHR
# [19] = molecular target: Casein kinase I isoform delta (Homo sapiens) (UniProt P48730); conditions: at 10 µM
# [20] = molecular target: T5, CDK9/cyclin T1 (Homo sapiens); conditions: at 10 µM
# T2 sequence (Q00535 whole entry): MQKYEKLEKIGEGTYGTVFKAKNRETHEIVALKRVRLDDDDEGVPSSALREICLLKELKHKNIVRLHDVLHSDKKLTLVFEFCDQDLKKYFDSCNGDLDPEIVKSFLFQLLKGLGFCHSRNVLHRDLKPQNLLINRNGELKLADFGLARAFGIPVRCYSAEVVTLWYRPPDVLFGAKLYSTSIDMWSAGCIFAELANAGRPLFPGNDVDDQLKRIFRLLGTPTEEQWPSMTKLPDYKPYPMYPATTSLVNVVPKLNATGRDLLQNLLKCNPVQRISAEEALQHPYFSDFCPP
# T2 sequence (Q15078 99-307 partner limits assumed): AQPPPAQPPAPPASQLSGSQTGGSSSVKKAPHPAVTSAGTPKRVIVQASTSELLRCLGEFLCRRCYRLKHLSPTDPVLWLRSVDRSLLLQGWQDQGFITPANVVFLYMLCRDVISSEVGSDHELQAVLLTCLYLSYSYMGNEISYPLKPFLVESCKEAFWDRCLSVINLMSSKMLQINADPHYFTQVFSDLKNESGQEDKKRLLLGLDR
# T1 sequence (O96020 whole entry, looked up): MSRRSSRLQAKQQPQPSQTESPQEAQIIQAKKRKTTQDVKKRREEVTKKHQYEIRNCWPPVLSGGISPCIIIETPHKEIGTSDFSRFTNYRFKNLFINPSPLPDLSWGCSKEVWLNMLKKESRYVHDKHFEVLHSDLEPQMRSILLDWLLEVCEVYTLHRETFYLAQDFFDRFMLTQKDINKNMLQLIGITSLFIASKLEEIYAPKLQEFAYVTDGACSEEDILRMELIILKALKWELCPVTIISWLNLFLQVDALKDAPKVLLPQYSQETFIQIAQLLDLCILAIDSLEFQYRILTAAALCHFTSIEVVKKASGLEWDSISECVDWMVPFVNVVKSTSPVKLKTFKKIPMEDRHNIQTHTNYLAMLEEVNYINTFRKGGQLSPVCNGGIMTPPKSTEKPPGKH
# T1 sequence (P24864 whole entry, looked up): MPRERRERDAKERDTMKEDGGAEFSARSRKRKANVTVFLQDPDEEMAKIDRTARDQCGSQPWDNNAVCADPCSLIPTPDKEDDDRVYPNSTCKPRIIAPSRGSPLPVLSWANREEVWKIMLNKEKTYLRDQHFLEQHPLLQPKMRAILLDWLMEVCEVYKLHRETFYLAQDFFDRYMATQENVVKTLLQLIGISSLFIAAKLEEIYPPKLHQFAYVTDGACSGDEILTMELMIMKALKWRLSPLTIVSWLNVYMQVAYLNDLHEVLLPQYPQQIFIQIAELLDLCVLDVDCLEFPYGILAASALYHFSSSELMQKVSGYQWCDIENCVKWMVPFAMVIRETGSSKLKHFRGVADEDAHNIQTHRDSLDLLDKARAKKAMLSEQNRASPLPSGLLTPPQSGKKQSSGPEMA
# T1 sequence (Q00526 whole entry, looked up): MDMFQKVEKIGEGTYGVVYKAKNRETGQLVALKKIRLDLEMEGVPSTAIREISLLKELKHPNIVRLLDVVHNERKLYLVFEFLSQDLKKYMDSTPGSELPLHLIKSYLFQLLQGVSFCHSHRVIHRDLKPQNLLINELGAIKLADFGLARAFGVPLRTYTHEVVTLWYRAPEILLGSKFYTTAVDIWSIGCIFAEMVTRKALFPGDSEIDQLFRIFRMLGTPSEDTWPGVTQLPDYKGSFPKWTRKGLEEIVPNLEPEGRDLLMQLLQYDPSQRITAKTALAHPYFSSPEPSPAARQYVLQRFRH
SMILES,residual activity [1],residual activity [2],residual activity [3],residual activity [4],residual activity [5],residual activity [6],residual activity [7],residual activity [8],residual activity [9],residual activity [10],residual activity [11],residual activity [12],residual activity [13],residual activity [14],residual activity [15],residual activity [16],residual activity [17],residual activity [18],residual activity [19],residual activity [20]
O=C(CCCc1ccc(-c2ccccc2F)cc1)Nc1ccc(O)cc1,102%,94%,104%,99%,111%,99%,103%,98%,98%,105%,104%,93%,108%,91%,72%,107%,102%,98%,92%,
CN(C)S(=O)(=O)c1ccc2c(c1)/C(=C/c1cc3c([nH]1)CCCC3)C(=O)N2,87%,83%,90%,98%,90%,87%,96%,87%,25%,16%,92%,77%,73%,35%,,,,92%,71%,93%
c1ccc(-c2cnc(Nc3ccc(OCCN4CCCC4)cc3)s2)cc1,81%,43%,64%,17%,71%,25%,38%,6%,70%,39%,26%,,,,,,,81%,54%,4%
O=c1cc(N2CCOCC2)oc2c1ccc1ccccc12,102%,79%,80%,67%,100%,81%,100%,89%,86%,88%,95%,90%,93%,111%,93%,100%,94%,98%,86%,70%
O=C1C(Cl)=C(N2C(=O)CCC2=O)C(=O)c2ccccc21,97%,85%,95%,86%,119%,85%,98%,86%,,89%,86%,94%,87%,88%,84%,,,91%,85%,87%
CCCCc1c(-c2ccc(OC)cc2)[nH]c2nccnc12,40%,32%,19%,33%,25%,38%,87%,58%,84%,44%,10%,,,44%,11%,79%,77%,85%,73%,17%
CCOC(=O)c1c(C)[nH]c(/C=C2\C(=O)Nc3ccccc32)c1C,100%,90%,,,,,93%,95%,,,,90%,92%,45%,34%,88%,81%,77%,62%,
NC(=O)c1ccc(-c2nc(-c3ccc4c(c3)OCCO4)c(-c3ccccn3)[nH]2)cc1,,,,84%,96%,80%,,,92%,81%,,,,92%,81%,82%,83%,17%,2%,
COc1cc2nccc(Oc3ccc(NC(=O)Nc4cc(C)on4)c(Cl)c3)c2cc1OC,,,,,,,96%,99%,99%,107%,,,,79%,30%,,,,,72%
O=C1Cc2c([nH]c3ccc([N+](=O)[O-])cc23)-c2ccccc2N1,,6%,9%,6%,6%,6%,60%,26%,,,1%,39%,,3%,1%,,,,,2%
N#Cc1c(NC(=O)c2cccc3ccccc23)sc2c1CCCC2,,,,,,,,90%,,,99%,,,,76%,,,83%,77%,100%
O=C1Cc2c([nH]c3ccc(Br)cc23)-c2ccccc2N1,54%,9%,,,47%,9%,78%,30%,91%,80%,,77%,53%,,,,71%,80%,68%,
NCCNc1ncc(C(N)=O)c(Nc2cccc(C(F)(F)F)c2)n1,,,77%,25%,70%,33%,,,78%,49%,73%,66%,27%,15%,2%,,,79%,58%,21%
CC(C)[C@H](CO)Nc1nc(Nc2cc(N)cc(Cl)c2)c2ncn(C(C)C)c2n1,,,,,20%,2%,,,43%,6%,,,,67%,30%,,,74%,26%,
CCOc1nc(NC(=O)Cc2cc(OC)ccc2OC)cc(N)c1C#N,82%,,,,,,100%,,,,,,,,,,,,,
O=C(Nc1nc2ccccc2n1CCN1CCOCC1)c1cccc([N+](=O)[O-])c1,,,,,,,88%,88%,75%,77%,41%,85%,,79%,67%,58%,67%,64%,62%,58%
NC(=O)c1cccc(-c2cc(Nc3ccc(OC(F)(F)F)cc3)ncn2)c1,,,93%,65%,,,,,,91%,,99%,96%,95%,87%,94%,63%,90%,74%,69%
N#C/C(=C\c1ccc(O)c(O)c1)C(=O)NCc1ccccc1,100%,81%,,,,,,,,,,,,89%,73%,,,80%,87%,
O=S(=O)(c1cccc2cnccc12)N1CCCNCC1,,,,,,,,,,,81%,,,,54%,124%,100%,,,29%

SMILES,residual activity [1],residual activity [2],residual activity [3],residual activity [4],residual activity [5],residual activity [6],residual activity [7],residual activity [8],residual activity [9],residual activity [10],residual activity [11],residual activity [12],residual activity [13],residual activity [14],residual activity [15],residual activity [16],residual activity [17],residual activity [18],residual activity [19],residual activity [20]
Nc1nccc(-c2c(-c3ccc(F)cc3)ncn2C2CCNCC2)n1,,,,,,,,,100%,68%,,,,,,72%,21%,,,
Cc1cc(C)c(/C=C2\C(=O)Nc3ccccc32)[nH]1,,69%,,,,,,60%,64%,32%,100%,72%,38%,18%,3%,,,13%,2%,78%
COc1ccc(CNC(=O)Nc2ncc([N+](=O)[O-])s2)cc1,68%,26%,,,,,,,,69%,,,,,77%,,,,,5%
O=S(=O)(NCCNC/C=C/c1ccc(Br)cc1)c1cccc2cnccc12,,59%,,,,63%,,,,41%,72%,81%,44%,81%,27%,,,,,41%
O=C(Nc1ccc(Cl)cc1)c1ccccc1NCc1ccncc1,,,,,,,102%,102%,,124%,,,,,,,,,,
CCN(CC)CCNC(=O)c1c(C)[nH]c(/C=C2\C(=O)Nc3ccc(Cl)cc32)c1C,,,77%,22%,72%,28%,70%,13%,15%,2%,48%,24%,3%,6%,1%,64%,14%,23%,5%,13%
COc1ccc(Cl)cc1NC(=O)Nc1cc(C)nc2ccccc12,93%,91%,,,,77%,95%,83%,80%,90%,,86%,81%,85%,,94%,100%,,,
CN([C@@H](Cc1ccc(OS(=O)(=O)c2cccc3cnccc23)cc1)C(=O)N1CCN(c2ccccc2)CC1)S(=O)(=O)c1cccc2cnccc12,,,,,,,,,,,,,,,79%,,73%,,,
CCCCc1c(-c2ccc(O)cc2)[nH]c2nccnc12,29%,6%,,,,,89%,33%,78%,51%,7%,91%,100%,31%,10%,75%,61%,81%,52%,7%
COc1ccc(-c2cnc3c(-c4ccsc4)cnn3c2)cc1,85%,,,88%,85%,,85%,96%,90%,,,87%,95%,,,98%,92%,,,
O=c1c(-c2ccc(F)cc2)c(-c2ccncc2)[nH]n1-c1ccc(Cl)cc1,,,,,,,,,,,100%,,,43%,33%,,62%,44%,5%,100%
COc1cc2ncnc(Nc3cccc(Cl)c3)c2cc1OC,105%,,113%,107%,,,,100%,,,,,89%,79%,42%,100%,81%,87%,62%,71%
Cn1c2ccccc2c2c3c(c4c5ccccc5n(CCC#N)c4c21)CNC3=O,,,5%,4%,3%,6%,48%,38%,74%,79%,,2%,0%,25%,15%,,,70%,48%,36%
CC(C)(C)c1nc2c3ccc(F)cc3c3c(=O)[nH]ccc3c2[nH]1,,54%,,,,,71%,50%,69%,,,37%,24%,2%,1%,,,,,
O=C1Nc2ccccc2/C1=C\c1c(Cl)[nH]c2ccccc12,,55%,,40%,,40%,,32%,,59%,80%,,,75%,41%,,,85%,51%,34%
O=C1NC(=O)C(c2c[nH]c3ccccc23)=C1c1c[nH]c2ccccc12,,29%,74%,28%,76%,42%,,,76%,32%,36%,,53%,73%,25%,,,,56%,5%
Fc1ccc(-c2nc3n(c2-c2ccncc2)CCS3)cc1,,,,,,,124%,,,,,,,92%,88%,86%,28%,3%,1%,
CCN1/C(=C/C(C)=O)Sc2ccc(OC)cc21,82%,80%,,,,71%,,,82%,81%,,,,,,69%,21%,29%,4%,
Nc1ncnc2[nH]nc(Nc3ccc(F)cc3)c12,,39%,98%,,110%,,107%,78%,98%,,80%,,60%,73%,59%,,66%,42%,7%,36%

# Source: ChEMBL document CHEMBL2218924, “A broad activity screen in support of a chemogenomic map for kinase signalling research and drug discovery” (Biochem J, 2013)
